The nature of assay [1]: A CellTox Green Cytotoxicity Assay to monitor cytotoxicity in HEK293 cells - 32 hour (AID 1224881). Note: nearly all actives have a fitted effect of over 40% in size. Note: potency is the fitted concentration of half-maximal effect. The procedure, abridged: (§1)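 Fluorescence from a DNA-binding dye excluded by viable cells was measured repeatedly in the same HEK293 wells (600 cells/well) during continuous compound exposure at 37 C. Each assay gives one read point: 0, 8, 16, 24, 32 or 40 h.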
Assay [2] in a line: A CellTox Green Cytotoxicity Assay to monitor cytotoxicity in HepG2 cells - 32 hour (AID 1224883). Note: nearly all actives have a fitted effect of over 50% in size. Note: potency is the fitted concentration of half-maximal effect. Summed up:
(§2)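 Real-time cytotoxicity: fluorescence of a cell-impermeant cyanine dye binding DNA of dead HepG2 cells, measured repeatedly (0–40 h) during compound exposure at 37 C. Cells seeded 600/well with reagent, dosed after 5 h.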

Assay [3] can be described thus: A CellTox Green Cytotoxicity Assay to monitor cytotoxicity in HEK293 cells - 8 hour (AID 1224884). Note: nearly all actives have a fitted effect of over 35% in size. The procedure, abridged:
as §1

The nature of assay [4]: qHTS RealTime-Glo MT Cell Viability Assay in HepG2 cells - 16 hour (AID 1224885). Note: nearly all actives have a fitted effect of over 50% in size. Summed up:
(§3)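 Compound treatment began 5 h after plating HepG2 cells (600/well) with NanoLuc luciferase and prosubstrate. Plates stayed at 37 C for 40 h; luminescence was captured at six time points, 0 h through 40 h.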

Assay [5] is described as follows: A CellTox Green Cytotoxicity Assay to monitor cytotoxicity in HEK293 cells - 16 hour (AID 1224888). Note: nearly all actives have a fitted effect of over 35% in size. Note: potency is the fitted concentration of half-maximal effect. Summed up: as §1
The nature of assay [6]: qHTS RealTime-Glo MT Cell Viability Assay in HepG2 cells - 0 hour (AID 1224889). Note: nearly all actives have a fitted effect of over 50% in size. Summed up:
as §3

The nature of assay [7]: A CellTox Green Cytotoxicity Assay to monitor cytotoxicity in HepG2 cells - 8 hour (AID 1224890). Note: nearly all actives have a fitted effect of over 45% in size. The procedure, abridged: as §2
Assay [8] can be described thus: qHTS assay to identify small molecule antagonists of the estrogen receptor alpha (ER-alpha) signaling pathway using the BG1 cell line in the presence of 0.1 nM 17-beta-estradiol - cell viability counter screen (AID 1259241). Note: nearly all actives have a fitted effect of over 40% in size. Summed up:
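VM7Luc4E2 cells (endogenous ER-alpha, 4×ERE-luciferase), hormone-starved 5 days in charcoal-stripped FBS, were treated with compounds plus 0.1 nM 17beta-estradiol for 22 hr at 37C; viability read in same wells as CellTiter-Fluor live-cell protease fluorescence.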

The nature of assay [9]: qHTS assay to identify small molecule antagonists of the androgen receptor (AR) signaling pathway using the MDA cell line in the presence of 0.5 nM R1881 - cell viability counter screen (AID 1259242). Note: nearly all actives have a fitted effect of over 45% in size. Note: potency is the fitted concentration of half-maximal effect. Summed up:
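Live-cell protease activity was measured by CellTiter-Fluor fluorescence after 30 min. Before that, MDA-kb2 MMTV-luciferase cells had 16 hr at 37C without CO2, exposed to test compounds and 0.5 nM R1881 final.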

Assay [10] can be described thus: qHTS assay to identify small molecule HDAC inhibitors - cell viability counter screen (AID 1259365). Note: series mostly up to about 92 µM; nearly all actives have a fitted effect of over 50% in size. Summed up: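 Wild-type HCT-116 cells were seeded at 1,500 per well, incubated overnight at 37 C, then exposed to compounds in DMSO for 2hr. Viability was read by CellTiter-Glo luminescence after 30min at room temperature.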
Assay [11] can be described thus: qHTS assay to identify small molecule agonists of the sonic hedgehog signaling (Shh) pathway - cell viability counter screen (AID 1259366). Note: nearly all actives have a fitted effect of over 50% in size. Note: potency is the fitted concentration of half-maximal effect. The procedure, abridged:
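NIH/3T3-derived 3T3 Gli1-Luc cells (stable Gli1-responsive firefly luciferase reporter) were seeded, rested 4 hr at 37 C/5% CO2, then exposed to compounds in DMSO for 24 hr; viability was read by CellTiter-Fluor fluorescence in the same wells.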

The nature of assay [12]: qHTS assay to identify small molecule antagonists of the sonic hedgehog signaling (Shh) pathway - cell viability counter screen (AID 1259367). Note: nearly all actives have a fitted effect of over 55% in size. Note: potency is the fitted concentration of half-maximal effect. The procedure, abridged:
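Conditioned medium drove Shh signaling in 3T3 Gli1-Luc cells exposed to compounds at 37C and 5% CO2. Viability was determined from CellTiter-Fluor fluorescence, with reagent incubated 1 hr after 23 hr of treatment.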

Assay [13] in a line: qHTS assay to identify small molecule agonists of the sonic hedgehog signaling (Shh) pathway (AID 1259368; calls by dose curve; note: series mostly up to about 92 µM; nearly all actives have a fitted effect of over 15% in size). The procedure, abridged:
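Luminescence was read after 30 min at room temperature with luciferase reagent. Before that, 3T3Gli1-Luc cells (NIH/3T3 clone, stable Gli1-Luc reporter; 2,000/well) were exposed to compounds for 24 hr at 37C, 5% CO2, compounds being added 4 hr post-plating.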

Assay [14] can be described thus: A CellTox Green Cytotoxicity Assay to monitor cytotoxicity in HepG2 cells - 0 hour (AID 1224882). Note: nearly all actives have a fitted effect of over 35% in size. Summed up: as §2
A short description of assay [15]: qHTS RealTime-Glo MT Cell Viability Assay in HEK293 cells - 24 hour (AID 1224886). Note: nearly all actives have a fitted effect of over 50% in size. Note: potency is the fitted concentration of half-maximal effect. Summed up:
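Quantitative high-throughput screen of the Tox21 10K library in HEK293: cells and RealTime-Glo reagents plated together, compound added at 5 h, luminescence monitored through 40 h at 37 C.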

The nature of assay [16]: qHTS assay to identify small molecule HDAC inhibitors (AID 1259364). Note: top concentration of the series differs between compounds; nearly all actives have a fitted effect of over 45% in size. The procedure, abridged: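 Luminescence read after 30 min room-temperature HDAC-Glo incubation measures cellular class I/II HDAC activity. Compounds were applied for 2 hr at 37 C to HCT-116 wild-type cells seeded the day before.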
The nature of assay [17]: qHTS RealTime-Glo MT Cell Viability Assay in HEK293 cells - 8 hour (AID 1224887). Note: nearly all actives have a fitted effect of over 50% in size. Note: potency is the fitted concentration of half-maximal effect. The procedure, abridged: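 Luminescence, which tracks viable cell number through reduction of the prosubstrate to a NanoLuc substrate, was read over continuous 37 C culture. Cells (600/well) were premixed with reagent and rested 5 h before 23 nL of compound in DMSO was pinned.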
In assay [18] the target is Estrogen receptor (Homo sapiens) (UniProt P03372). Description: qHTS assay to identify small molecule antagonists of the estrogen receptor alpha (ER-alpha) signaling pathway using the BG1 cell line in the presence of 0.1 nM 17-beta-estradiol (AID 1259244). Note: nearly all actives have a fitted effect of over 50% in size. Note: potency is the fitted concentration of half-maximal effect. Summed up: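 Luciferase luminescence (ONE-Glo, 30 min at room temperature) was read after 22 hr at 37C exposure to compounds plus 17beta-estradiol at 0.1 nM final. Cells were VM7Luc4E2 with endogenous ER-alpha and an ERE-driven luciferase, pre-cultured 5 days in hormone-depleted medium.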
Estrogen receptor (Homo sapiens), sequence (P03372 whole entry, looked up): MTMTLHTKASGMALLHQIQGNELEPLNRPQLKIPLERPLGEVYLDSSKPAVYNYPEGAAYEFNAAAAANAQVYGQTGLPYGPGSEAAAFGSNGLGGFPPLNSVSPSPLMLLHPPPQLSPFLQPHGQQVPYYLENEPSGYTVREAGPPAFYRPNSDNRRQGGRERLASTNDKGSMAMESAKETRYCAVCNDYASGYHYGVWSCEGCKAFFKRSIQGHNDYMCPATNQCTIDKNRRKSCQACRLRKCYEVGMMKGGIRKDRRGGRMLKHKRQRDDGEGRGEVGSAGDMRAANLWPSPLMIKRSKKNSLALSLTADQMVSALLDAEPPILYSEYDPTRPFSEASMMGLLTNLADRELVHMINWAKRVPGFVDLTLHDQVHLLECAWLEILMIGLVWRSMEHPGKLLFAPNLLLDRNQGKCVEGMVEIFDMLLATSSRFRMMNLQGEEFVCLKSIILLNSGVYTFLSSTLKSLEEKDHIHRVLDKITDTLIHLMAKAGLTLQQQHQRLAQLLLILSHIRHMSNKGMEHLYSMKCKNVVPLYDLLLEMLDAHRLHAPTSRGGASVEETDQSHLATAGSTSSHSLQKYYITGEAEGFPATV

Assay [19] deals with Androgen receptor (Homo sapiens) (UniProt P10275). Description: qHTS assay to identify small molecule antagonists of the androgen receptor (AR) signaling pathway using the MDA cell line in the presence of 0.5 nM R1881 (AID 1259243). Note: nearly all actives have a fitted effect of over 50% in size. Note: potency is the fitted concentration of half-maximal effect. The procedure, abridged:
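Luminescent reporter readout (ONE-Glo, 30 min, room temperature) after 16 hr co-treatment of MDA-kb2 cells with test compounds and 0.5 nM R1881 final, at 37C without CO2. The MMTV-driven luciferase responds to both AR and GR.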

The nature of assay [20]: qHTS assay to identify small molecule phospholipidosis (PLD) inducers (AID 1259344; active = well fitted curve in the direction sought with a large enough effect; an effect the other way counts as inactive or inconclusive). The procedure, abridged:
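After 4 h attachment on collagen I, HepG2 cells were dosed with compound alongside LipidTOX Red, kept 24 h at 37 C, fixed, and imaged for lamellar phospholipid pits.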

Results filed as inconclusive are left out. The source made the active and inactive calls. Unless noted, calls come from the whole dose curve; as a rule, active = well fitted curve in the direction sought with a large enough effect in the repeat runs; inconclusive = weak or mixed curves; inactive = no such curve, though single readings can be large; an effect the other way counts as inactive or inconclusive.

Androgen receptor (Homo sapiens), sequence (P10275 whole entry, looked up): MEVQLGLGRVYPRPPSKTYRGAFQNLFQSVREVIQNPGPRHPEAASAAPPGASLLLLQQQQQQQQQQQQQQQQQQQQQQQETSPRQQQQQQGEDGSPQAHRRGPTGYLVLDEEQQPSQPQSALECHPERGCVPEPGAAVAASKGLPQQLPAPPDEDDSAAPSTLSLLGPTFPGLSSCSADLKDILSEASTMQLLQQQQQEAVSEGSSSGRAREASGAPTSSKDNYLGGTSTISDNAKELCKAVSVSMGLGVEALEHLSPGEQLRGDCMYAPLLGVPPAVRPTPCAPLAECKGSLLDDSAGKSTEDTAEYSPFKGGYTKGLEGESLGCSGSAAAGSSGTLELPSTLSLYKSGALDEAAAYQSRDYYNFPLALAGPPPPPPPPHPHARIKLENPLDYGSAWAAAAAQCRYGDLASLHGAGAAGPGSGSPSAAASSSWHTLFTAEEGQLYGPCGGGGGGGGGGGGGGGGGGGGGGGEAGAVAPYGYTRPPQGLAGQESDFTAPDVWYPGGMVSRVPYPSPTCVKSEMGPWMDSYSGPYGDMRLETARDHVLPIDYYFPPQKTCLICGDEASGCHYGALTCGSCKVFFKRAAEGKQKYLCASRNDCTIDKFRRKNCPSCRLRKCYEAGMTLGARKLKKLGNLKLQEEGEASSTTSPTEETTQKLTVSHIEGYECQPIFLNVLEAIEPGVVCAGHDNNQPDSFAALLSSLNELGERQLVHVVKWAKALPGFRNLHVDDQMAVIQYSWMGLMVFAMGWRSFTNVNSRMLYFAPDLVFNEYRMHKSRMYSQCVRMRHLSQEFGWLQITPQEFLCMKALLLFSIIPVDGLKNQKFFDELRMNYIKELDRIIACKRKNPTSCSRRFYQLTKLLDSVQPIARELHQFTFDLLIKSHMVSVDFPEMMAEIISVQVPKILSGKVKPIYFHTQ

For `COC(=O)c1cc(Oc2ccc(Cl)cc2Cl)ccc1[N+](=O)[O-]`, the Potency result in [1], in [2], in assay [3], in [4], in [5] and in assay [6] was “inactive” each time. Besides, the Potency entry in [7], in [8], in [9], in assay [10], in assay [11] and in [12] was “inactive” in each case. Besides, the Potency entry in assay [13] is “inactive”.
As for `FC(F)C(F)(F)OCC(Cn1cncn1)c1ccc(Cl)cc1Cl` (stereo not given), the Potency entry in assay [14], in assay [3], in assay [5], in [6], in assay [9] and in [16] was “inactive” in each case. For the same molecule, the Potency result in assay [10] and in [13] was “inactive” each time. Further, the Potency in assay [2] is 48.7 µM (active); in assay [15], 21.7 µM (active); in assay [11] it was 48.3 µM (active).
For the molecule `c1ccc(Nc2ccc(Nc3ccccc3)cc2)cc1`, the Potency entry in assay [14], in assay [2], in assay [4], in [6], in assay [7] and in assay [8] was “inactive” throughout. The Potency result in assay [9], in assay [18], in [16], in assay [10] and in [12] was “inactive” throughout. Moreover, the Potency was 21.8 µM (active) in assay [15] and 15.4 µM (active) in [17].
For the molecule `CO/N=C(\C(=O)OC)c1ccccc1CO/N=C(\C)c1cccc(C(F)(F)F)c1`, the Potency entry in [1], in [2], in [3], in assay [4], in assay [5] and in assay [6] was “inactive” each time. Besides, the Potency entry in [7], in assay [10], in [11], in assay [12] and in assay [13] was “inactive” in each case.
Regarding `COC(=O)C(C)N(C(=O)c1ccco1)c1c(C)cccc1C` (stereo not given), the Potency result in assay [1], in [3], in assay [4], in assay [15], in [17] and in [5] was “inactive” each time. In addition, the Potency entry in assay [6], in [7], in assay [8], in [9], in assay [18] and in assay [16] was “inactive” each time. Besides, the Potency result in assay [10], in assay [11], in assay [12] and in [13] was “inactive” in each case.
Turning to `C#CC1(O)CCCCC1`, the Potency result in assay [1], in assay [3], in [4], in assay [15], in assay [17] and in assay [6] was “inactive” throughout. Besides, the Potency entry in assay [7], in assay [8], in assay [9], in assay [16], in assay [10] and in assay [11] was “inactive” in each case. Also, the Potency entry in [12] and in [13] was “inactive” in each case.
In the case of `CCC(OC(C)=O)C(CC(C)NC)(c1ccccc1)c1ccccc1` (stereo not given), the Potency was 62.2 µM (active) in assay [1]; 55.4 µM (active) in assay [2]; 55.4 µM (active) in assay [15]; 62.2 µM (active) in assay [5]; 43.6 µM (active) in assay [9]; 27.5 µM (active) in assay [19]. Further, the Potency was 69.2 µM (active) in [18], 34.7 µM (active) in assay [11] and 61.6 µM (active) in [12]. The Potency entry in [16], in assay [10] and in assay [13] was “inactive” throughout.
As for `Cc1c([N+](=O)[O-])cc2c(c1[N+](=O)[O-])C(C)(C)CC2(C)C`, the Potency entry in assay [2], in assay [4], in [17], in assay [6], in assay [7] and in [8] was “inactive” throughout. In addition, the Potency result in assay [9], in [10], in assay [12] and in assay [13] was “inactive” each time.
As for `Nc1ccccc1-c1ccccc1`, the Potency entry in [14], in [2], in assay [3], in [4], in assay [15] and in [17] was “inactive” each time. In addition, the Potency result in assay [5], in assay [6], in assay [7], in [8], in assay [9] and in [18] was “inactive” in each case. Moreover, the Potency result in assay [10], in [11], in assay [12] and in [13] was “inactive” in each case.
Regarding `CCc1cccc(C)c1N(C(=O)CCl)[C@@H](C)COC`, the Potency result in [14], in assay [17], in assay [6], in assay [8], in assay [9] and in [16] was “inactive” in each case. Further, the Potency result in [10], in [11], in assay [12] and in assay [13] was “inactive” in each case. Moreover, in [2], the Potency is 43.6 µM (active).
In the case of `Oc1ccc2[nH]cc(CCCCN3CC=C(c4ccccc4)CC3)c2c1`, the Potency result in assay [14], in assay [3], in [4], in assay [5], in [6] and in [7] was “inactive” in each case. In addition, the Potency entry in assay [8], in assay [9], in [12] and in assay [13] was “inactive” in each case. In addition, the Potency in assay [2] is 23.9 µM (active); in [15], 19 µM (active); in [17] it was 8.49 µM (active). In assay [20], the result was inactive.
`CCCCN(CCCC)C(=S)S`: the Potency result in assay [1], in assay [3], in assay [4], in assay [15], in assay [17] and in assay [5] was “inactive” in each case. The Potency result in assay [6], in [7], in assay [8], in assay [9], in assay [18] and in [16] was “inactive” throughout. In addition, the Potency result in assay [11] and in assay [13] was “inactive” each time.
Regarding `CC1=C2C[C@H]3[C@@H](CC=C4C[C@@H](O)CC[C@@]43C)[C@@H]2CC[C@]12O[C@@H]1C[C@H](C)CN[C@H]1[C@H]2C`, the Potency entry in [14], in [3], in [4], in [5], in [7] and in [8] was “inactive” each time. Besides, the Potency result in assay [19], in [18], in assay [16], in [10], in assay [11] and in assay [12] was “inactive” each time. Further, the Potency entry in [13] is “inactive”. In addition, the Potency in [2] was 26.8 µM (active); in assay [15], 16.9 µM (active).

Source of the values: PubChem BioAssay (Tox21).
